Experimental data from ChEMBL document CHEMBL1157539, “Thousands of chemical starting points for antimalarial lead identification” (Nature, 2010).

Legend:
Format in all cases: functional
Plasmodium falciparum [1] = assay: GSK_TCMDC: Inhibition of Plasmodium falciparum 3D7 in whole red blood cells, using parasite LDH activity as an index of growth. Test compounds present at 2uM
Plasmodium falciparum [2] = assay: GSK_TCMDC: Inhibition of Plasmodium falciparum Dd2 in whole red blood cells, using parasite LDH activity as an index of growth. Test compounds present at 2uM
HepG2 = assay: GSK_TCMDC: Percent inhibition of human HepG2 cell line. Test compounds present at 10uM.

SMILES | Inhibition (Plasmodium falciparum [1]) [%] | Inhibition (Plasmodium falciparum [2]) [%] | Inhibition (HepG2) [%]
CCN(CC)CCCCNc1cc(-c2[nH]c(C(C)(C)C)nc2-c2ccc3cc(OC)ccc3c2)ccn1.O=C(O)C(F)(F)F | 85 | 76 | 23
O=C(Nc1cccc(C(F)(F)F)c1)N1CCOC(CCN2CCC3(CCc4ccccc43)CC2)(c2ccc(Cl)c(Cl)c2)C1 (stereo not given) | 99 | 70 | 31
COc1ccc2nc(C)cc(NCc3cccc4ccccc34)c2c1.Cl | 100 | 72 | 28
O=C(Nc1ccc(-c2cccc(CN3CCC(O)CC3)c2)cc1)c1cccc(Cl)c1.O=C(O)C(F)(F)F | 94 | 14 | 50
C=CCc1cc(OC)ccc1OCCCOc1c(C)nc(N)nc1N.Cl | 92 | 97 | 67
